# About 83,000 compounds went through this panel and 20% of them were active in at least one assay; those are over-represented in the sample as a whole.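 Growth was measured after 48 h exposure to one concentration of compound in 96-well plates. Values under 10 count as active.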 Activity calls are given as the source filed them.
# Test system: PC-3 prostate
# Experiment: NCI-60 one-dose screen, 48 h (100 = growth as untreated, 0 = no growth, -100 = all killed)
# Conditions: 10 µM unless noted
# Protocol: Growth inhibition of the PC-3 human tumor cell line is measured as a screen for anti-cancer activity. Cells are grown in 96 well plates and exposed to the test compound for 48 hours. Compounds are tested at a single concentration, which is 10^-5 M for most compounds. The reported endpoint is percent growth (GI% or GIPRCNT), where numbers from 0 - 100% represent growth inhibition, and numbers from -100% - 0 represent cell death. For example, a value of 40 represents 60% growth inhibition. A value of 0 means no net growth occurred over the course of the experiment. A value of -40 indicates 40% of cells at the beginning of the experiment died by the end of the experiment. A value of -100 means all cells are dead at the end of the experiment.
# NCI-60 Human Tumor Cell Lines Screen was performed using the standard one-dose NCI protocol, which is described in more detail at https://dtp.cancer.gov/discovery_development/nci-60/default.htm.
# Compounds with GIPRCNT values below 10 were considered active. Activity score was based on GIPRCNT using the following formula: […]
# Score is 0 for GIPRCNT values of 100 or above, 50 for GIPRCNT values of 0, and 100 for GIPRCNT values of -100.
row,SMILES,growth
1,COC(=O)C1(C)CCC[C@]2(C)[C@H]3C[C@H]4C(C(C)C)=C[C@]3(CC[C@@H]12)[C@H]1[C@@H]4[C@@H](OC(=O)c2ccco2)CC[C@@H]1OC(=O)c1ccco1 (stereo not given in full),87.9% (inactive)
2,Cc1cccc(/C=C/C(=O)Nc2ncc(Cc3cccc(C)c3)s2)c1,13% (inactive)
3,c1ccc(C(c2nc3ncncc3[nH]2)N2CSc3nc4ncncc4n3C2)cc1 (stereo not given),78.2% (inactive)
4,CC1(C)CC[C@]2(C(=O)O)CC[C@]3(C)C(=CC[C@@H]4[C@@]5(C)CC/C(=N\OCCC#N)C(C)(C)[C@@H]5CC[C@]43C)[C@@H]2C1,99.2% (inactive)
5,C#C[C@]1(O)CC[C@H]2[C@@H]3CC=C4c5sc(-c6ccc7c(c6)OCO7)nc5CC[C@]4(C)[C@H]3CC[C@@]21C,-23.7% (active)
6,NS(=O)(=O)c1ccc(-n2cc(CN3CCCCC3)nn2)cc1,98.9% (inactive)
7,CNCc1cccc2c1OCCCCCCC(C)(O)CC(C)(C)S(=O)(=O)c1ccc(cc1)-c1cnc(N)c(n1)C(=O)N2 (stereo not given),16% (inactive)
8,CCCn1cnc2c(c1=N)C(c1ccc(F)cc1)c1sc3c(CC)cccc3c1O2 (stereo not given),24% (inactive)
9,Cc1ccc(S(=O)(=O)N(CC[C@@H]2C[C@H]2c2cc3ccccc3o2)S(=O)(=O)c2ccc(C)cc2)cc1,87% (inactive)
10,NC(N)=Nc1ccc(Oc2cccc(Nc3cccc(C(F)(F)F)c3)c2)cn1,-74.8% (active)
11,O=c1[nH]c2ccccc2cc1CSc1ccccc1Nc1nccc(-c2ccc(Cl)cc2)n1,87.9% (inactive)
12,O=C(CSc1nc2ccccc2c(=O)n1-c1ccccc1)Nc1cccc(C(=O)/C=C/c2ccccc2)c1,90.4% (inactive)
13,Cc1ccc(-c2nnc(SCc3ccc(O)c4ncccc34)n2-c2ccccc2)cc1,5.96% (active)
14,Cc1ccc(NC(=O)N[C@@H](Cc2cc(F)cc(F)c2)C(=O)NC2C(=O)N3C[C@H](O)C[C@H]3C(=O)N3CCCC[C@H]3C(=O)N[C@@H](CO)C(=O)N3C[C@H](C)C[C@H]3C(=O)O[C@H]2C)c(F)c1 (stereo not given in full),20% (inactive)
15,COc1ccc([C@H]2c3[nH]c4ccccc4c3C[C@H]3C(=O)N(C4CCN(Cc5c(Cl)cccc5Cl)CC4)CC(=O)N23)c(OC)c1,72.7% (inactive)
16,Cc1cc(C(NC(=O)CCCCCNc2cccc3c2C(=O)N(C2CCC(=O)NC2=O)C3=O)c2ccc3c(c2)OC(F)(F)O3)c(O)c2ncccc12 (stereo not given),32.3% (inactive)
17,O=S(=O)(NCCNc1nccc(-n2cnc3ccccc32)n1)c1ccc(Cl)cc1,103% (inactive)
18,C[C@@H](Nc1ncnc2ccc(-c3cnc(Cl)c(NS(C)(=O)=O)c3)cc12)c1ccccc1,41.5% (inactive)
19,CCOC(=O)c1c(N)c(C#N)cn1-c1cc(OC)c(OC)c(OC)c1,105% (inactive)
20,C=C(C=O)[C@@H]1CC[C@]2(COC(C)=O)CC[C@]3(C)C(CC[C@@H]4[C@@]5(C)CC[C@H](OC(C)=O)C(C)(C)[C@@H]5CC[C@]43C)[C@@H]12 (stereo not given in full),6.79% (active)

row,SMILES,growth
1,Nc1nc(Nc2ccccc2SSc2ccccc2Nc2nc(N)nc(-c3ccc4ccccc4c3)n2)nc(-c2ccc3ccccc3c2)n1,45.5% (inactive)
2,CNC(=O)c1cc(-n2ccc3cc(NC(=O)Nc4ccc(N5CCOCC5)c(C(F)(F)F)c4)ccc32)ccn1,4.72% (active)
3,COC(=O)c1ccc(NC2=C/C(=N/S(=O)(=O)c3ccc(C(=O)O)cc3)c3ccccc3C2=O)cc1,16.6% (inactive)
4,COc1c(N2CC3CCCNC3C2)c(F)cc2c(=O)c(C(=O)N/N=C/c3ccc(Br)cc3)cn(C3CC3)c12 (stereo not given),65.1% (inactive)
5,CC1(C)CC[C@]2(CN)CC[C@]3(C)C(=CC[C@@H]4[C@@]5(C)CCCNC(C)(C)[C@@H]5CC[C@]43C)[C@H]2C1,87.6% (inactive)
6,COc1cc(-c2nn(C(C)(C)C)cc2-c2ccnc(NCCCNS(=O)(=O)c3cccc(F)c3)n2)ccc1Cl,51.3% (inactive)
7,CCCn1cnc2c(c1=N)C(c1ccc(OC)cc1)c1sc3c(C)cccc3c1O2 (stereo not given),6.95% (active)
8,O=C(NCCn1ccnc1)c1ccc(-c2nc3ccc4[nH]ncc4c3c3c2CCCC3)cc1,47.6% (inactive)
9,C=C(C=O)[C@@H]1CC[C@]2(C)[C@H](CC=C3[C@H]4[C@@H](C)[C@H](C)CC[C@]4(C(=O)OC)CC[C@]32C)[C@@]1(C)CCC#N,9.4% (active)
10,CCOC(=O)c1c(Nc2ccccc2)nn2c(-c3ccccc3)ccnc12,92.8% (inactive)
11,NC(=O)c1cccc(C#CCNC[C@H]2C[C@@H](n3ccc4c(Cl)ncnc43)[C@H](O)[C@@H]2O)c1,102% (inactive)
12,Cc1occc1-c1nc2s/c(=C/c3ccc(-c4cc(C(F)(F)F)ccc4Cl)o3)c(=O)n2n1,97.7% (inactive)
13,COc1ccc(/C(N)=N/C(N)=N/c2nc3ccccc3s2)cc1,62% (inactive)
14,O=c1[nH]c(Sc2sc3ccc(Cl)cc3c2CBr)nc(=S)[nH]1,26.4% (inactive)
15,CC1(C)[C@@H](O)CC[C@]2(C)[C@H]3CC[C@@H]4[C@H]5[C@H](C(=O)/C=C\c6ccccn6)CC[C@]5(O)CC[C@@]4(C)[C@]3(C)CC[C@@H]12,39.9% (inactive)
16,CCN(CC)c1ccc2c(c1)Oc1nc(N)c(C#N)c(N)c1C2Sc1ccc(F)cc1 (stereo not given),-74% (active)
17,CCCCc1nc(/C=N/Nc2nc(Nc3ccccc3)nc(Nc3ccc(S(N)(=O)=O)cc3)n2)c(Cl)[nH]1,83% (inactive)
18,Cc1cc(C)c2sc(=O)n(Cc3nnc(SCCC(=O)O)o3)c2n1,92.7% (inactive)
19,CCOc1cccc(-c2nc3sccn3c2-c2ccnc(S(C)(=O)=O)n2)c1,96.9% (inactive)
20,Cc1ccc(-c2nn(-c3ccccc3)cc2/C=C/C(=O)c2ccc(NC(=O)CCCCCCC(=O)NO)cc2)cc1,74.6% (inactive)

# Source: PubChem BioAssay (NCI)
